Measured values as given in the supplement of paper PMC3334620.
In all, about 33,000 sequences were measured (“E-score (-0.5 to 0.5)”: median about -0.012, highest 2% from about 0.27 on). This is one part of a sample in which the highest values are shown more often than they occur.

Target: T1, Vhr1 (UniProt P40522)
T1 sequence: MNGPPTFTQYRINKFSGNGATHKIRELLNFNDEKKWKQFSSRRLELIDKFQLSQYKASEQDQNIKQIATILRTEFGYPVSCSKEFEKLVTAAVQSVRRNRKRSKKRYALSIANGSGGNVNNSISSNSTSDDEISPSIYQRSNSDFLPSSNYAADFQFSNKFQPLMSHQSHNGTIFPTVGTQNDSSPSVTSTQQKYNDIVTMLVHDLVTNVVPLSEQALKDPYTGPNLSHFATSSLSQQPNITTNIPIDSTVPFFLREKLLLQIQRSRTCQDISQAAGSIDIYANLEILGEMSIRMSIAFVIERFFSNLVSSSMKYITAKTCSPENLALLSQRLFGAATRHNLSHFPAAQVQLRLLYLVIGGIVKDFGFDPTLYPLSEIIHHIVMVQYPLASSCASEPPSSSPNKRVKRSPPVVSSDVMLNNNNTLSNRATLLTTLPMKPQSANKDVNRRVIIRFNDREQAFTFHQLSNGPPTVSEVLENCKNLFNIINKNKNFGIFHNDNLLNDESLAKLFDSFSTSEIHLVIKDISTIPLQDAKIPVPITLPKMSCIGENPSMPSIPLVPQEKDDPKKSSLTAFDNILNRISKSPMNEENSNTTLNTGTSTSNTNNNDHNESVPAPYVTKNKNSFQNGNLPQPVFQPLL
Assay: PBM E-score (8-mer binding enrichment) (E-score (-0.5 to 0.5)); higher = stronger / more preferred TF binding
Conditions: protein concentration: 200 nM; construct: GST-full length
Experimental: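 Universal 'all 10-mer' protein binding microarrays (Agilent AMADID 015681) probed with GST-tagged S. cerevisiae TFs (full-length or DBD) made by in vitro transcription/translation (PURExpress), about 100-200 nM. Bound TF was detected with fluorescent anti-GST. Each ungapped 8-mer (which stands for itself and its reverse complement) is scored by the PBM enrichment score (E-score), a modified Wilcoxon-Mann-Whitney statistic from -0.5 to +0.5, computed with the Universal PBM Analysis Suite. Scale: above 0.35 generally sequence-specific binding.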

Going from ACTTATAT to GCACCGCA, the “PBM E-score” value falls from 0.199 to 0.0151.

Compared with GTTCATGA, ATCCACCA is lower in “PBM E-score” value: 0.142 for the first, 0.113 for the second.

Compared with ACCTTGCG, GAGGCGGC is higher in “PBM E-score” value: -0.0156 for the first, 0.0803 for the second.

First: GAGGTTGC
Second: CAACTATC
The “PBM E-score” value of the first is lower: -0.0739 for the first, 0.125 for the second.

Compared with ACTATCAA, CACGTGAC is lower in “PBM E-score” value: 0.112 for the first, 0.108 for the second.

Compared with AATGATTA, AATGATAA is lower in “PBM E-score” value: 0.304 for the first, 0.106 for the second.

First: GTTGATTA
Second: AATGATCA
The “PBM E-score” value of the first is higher: 0.239 for the first, 0.0798 for the second.

Going from GCTGATGA to GGTGATGA, the “PBM E-score” value rises from 0.185 to 0.233.

GGTGATTA and GATGATCA are the same in “PBM E-score” value: 0.285 for the first, 0.285 for the second.

First: GATGATCC
Second: GATGATTA
The “PBM E-score” value of the first is lower: 0.0747 for the first, 0.337 for the second.

Going from AATGATGA to GCTGATTA, the “PBM E-score” value rises from 0.163 to 0.197.

First: GCTGCGCC
Second: ATTAGCAA
The “PBM E-score” value of the first is lower: 0.0437 for the first, 0.124 for the second.

Going from CGAGAGCG to CTGCATCC, the “PBM E-score” value falls from -0.118 to -0.157.

Compared with ATCGCAAT, GATGATGA is lower in “PBM E-score” value: 0.157 for the first, 0.144 for the second.

First: TATGATGA
Second: CATGATGA
The “PBM E-score” value of the first is higher: 0.286 for the first, 0.254 for the second.

Compared with TAGGTTGA, AAAGAATG is lower in “PBM E-score” value: 0.0773 for the first, 0.0281 for the second.

Compared with CTGGAGTC, ATGGAGTA is lower in “PBM E-score” value: 0.356 for the first, 0.185 for the second.

Going from CTGGAGTA to ATGGAATA, the “PBM E-score” value rises from -0.0097 to 0.117.

Compared with CTGGAGAC, ATGGAATC is higher in “PBM E-score” value: 0.0265 for the first, 0.28 for the second.

Going from ATGGAGTG to CTGGAATC, the “PBM E-score” value rises from -0.0367 to 0.104.

First: ATGGAGTC
Second: CGATACGA
The “PBM E-score” value of the first is higher: 0.433 for the first, -0.0911 for the second.

Going from AGAAGCGC to TAGCACAA, the “PBM E-score” value falls from 0.16 to -0.0198.

Compared with CACACTCG, GACTCCGA is higher in “PBM E-score” value: 0.224 for the first, 0.428 for the second.

First: CACTCCGC
Second: AACTCCGA
The “PBM E-score” value of the first is higher: 0.144 for the first, 0.115 for the second.

Going from GACTCCGC to TACTCCGA, the “PBM E-score” value falls from 0.38 to 0.174.

First: AACTCCGC
Second: GCCTTAGA
The “PBM E-score” value of the first is higher: -0.0635 for the first, -0.114 for the second.

Compared with CTACCTCC, GATCCATC is lower in “PBM E-score” value: 0.241 for the first, 0.194 for the second.

First: AAACGACA
Second: CCTGAGGA
The “PBM E-score” value of the first is higher: 0.138 for the first, -0.0328 for the second.

First: GAAACTTA
Second: GCTGAGCA
The “PBM E-score” value of the first is lower: -0.0802 for the first, 0.149 for the second.

Going from GCTCTGCA to ATGGTATC, the “PBM E-score” value rises from -0.201 to 0.287.

Going from CTGGTATC to ATGGTATG, the “PBM E-score” value falls from 0.0298 to 0.00124.

Going from CTAGATGC to ACTCAGGG, the “PBM E-score” value rises from 0.00921 to 0.27.

Going from GGTCAGGA to CGTCAGGA, the “PBM E-score” value falls from 0.0179 to -0.0893.

Going from AGTCAGGA to ACTCAGGC, the “PBM E-score” value falls from 0.355 to 0.259.

Compared with AGTCAGGG, ATTCAGGG is lower in “PBM E-score” value: 0.356 for the first, 0.108 for the second.

Compared with CGTCAGGC, AGTCAGGC is higher in “PBM E-score” value: -0.213 for the first, 0.404 for the second.

Going from AAGTTGTG to ATATTTAG, the “PBM E-score” value rises from -0.00706 to -0.00388.

Compared with CACCTAGA, CACTTGAA is lower in “PBM E-score” value: -0.0265 for the first, -0.042 for the second.

Going from AAGCTAGT to AACCAGGA, the “PBM E-score” value rises from -0.0022 to -0.00068.

Going from GTTAACGA to CGCTTGTC, the “PBM E-score” value falls from -0.043 to -0.0745.

First: ATGACTGC
Second: ATCACTGA
The “PBM E-score” value of the first is higher: 0.41 for the first, 0.136 for the second.

Compared with ATCACTGC, GAGACTGA is lower in “PBM E-score” value: 0.289 for the first, 0.0631 for the second.

Compared with ATGACTCG, ATAACTCG is lower in “PBM E-score” value: 0.457 for the first, 0.0214 for the second.

Compared with AAGACTCG, GTGACTGA is higher in “PBM E-score” value: 0.0518 for the first, 0.384 for the second.

Going from CTCACTGC to GGGACTGA, the “PBM E-score” value falls from -0.102 to -0.174.

Compared with ACGACTGC, AGGACTGC is lower in “PBM E-score” value: -0.0133 for the first, -0.19 for the second.

Going from GTCTGAAA to GCTGAATA, the “PBM E-score” value rises from -0.0548 to 0.00091.
